ClpP mod – qHTS Assay for Activators of ClpP; ATP-dependent Clp protease proteolytic subunit (Bacillus subtilis (strain 168)), P80244; purified B. subtilis ClpP, FRET peptide cleavage, 20 min; Potency, µM (highest dose often 57.5 µM), without a hit: top-dose activity change, negative = active; hit rate 1.9% among 340,000; active = well fitted falling curve with a large enough effect; inconclusive = small, poorly fitted or top-dose-only effect; inactive = no such curve, though single readings can be large or run the other way; also: potency is read from the fitted curve at half-maximal effect; the source files actives as falling curves though it sought activators and does not explain the sign; nearly all actives have a fitted effect of over 65% in size
Target sequence (P80244 whole entry, looked up): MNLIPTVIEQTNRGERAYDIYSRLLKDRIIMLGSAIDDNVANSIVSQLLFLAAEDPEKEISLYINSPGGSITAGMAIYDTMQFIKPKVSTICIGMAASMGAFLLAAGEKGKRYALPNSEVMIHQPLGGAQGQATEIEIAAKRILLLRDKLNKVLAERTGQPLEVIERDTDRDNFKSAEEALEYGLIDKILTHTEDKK
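ClpP 10 microg/mL final, pH 8 Tris/KCl buffer with BSA, glycerol, Tween-20; compound pinned in; FRET-FV substrate; RT 20 min; Ex320/Em430; ΔFRET vs ADEP 5.8 microM, DMSO, no enzyme.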
LDHA block – LDHA (human) enzyme inhibition | AID 1347041 | hit rate 0.15% among 480,000 | activity change, % (values are at about 110 or 230 µM) | P00338 | purified LDHA, NADH/diaphorase-resazurin fluorescence; hits give low values; in the data active = activity change below about -30%; inconclusive = mostly about -25% to -30%;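 also: plate controls were DMSO wells for no effect and wells without enzyme for full effect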
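Human LDH5 (2 nM) was incubated with 0.06 mM NADH and 0.2 mM pyruvate for 5 min at room temperature in Tris pH 7.4. Remaining NADH was coupled through diaphorase/resazurin, and resorufin fluorescence was read at 0 and 20 min.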
S-ASM inh – inhibitors of human secretory acid sphingomyelinase; AID 504937; P17405; hit rate 0.006% among 340,000; placental ASM, HMU-PC fluorogenic substrate, 60 min; Potency, µM (series often up to 57.5 µM), for inactives: at the top dose activity change, negative = inhibition, hits mostly inhibitors; also: potency is read from the fitted curve at half-maximal effect
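HMU-PC0 cleavage (9 uM final) by human placental ASM, 60 min at 37 °C following 10 min compound exposure at RT; stopped at pH 10, fluorescence Ex 386/Em 447 nm.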
Mito fusion act – mitochondrial division inhibition or fusion activation; S. cerevisiae fusion-defective mutant growth rescue, CellTiterGlo 48 h; Potency, µM (doses to about 46.1 µM), without a hit: at the top dose growth rescue (activation), usual class: activators; hit rate 0.23% among 320,000; AID 485298; also: potency is read from the fitted curve at half-maximal effect; % of control where 0% means no effect; nearly all actives have a fitted effect of over 45% in size
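Temperature-sensitive fusion-defective S. cerevisiae (e.g. fzo1-1, mgm1-5) were grown with compound in YPEG medium (3% ethanol, 3% glycerol) for 48 hours at 37C. Growth rescue was measured as viability by CellTiterGlo luminescence after 10 minutes at ambient.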
IDH1 R132H inh – blocks human mutant IDH1 R132H enzyme; O75874; IDH1-R132H enzyme, NADPH consumption, diaphorase/resazurin fluorescence; Potency, µM (titrated, usually from 76.6 µM), without a hit: top-dose activity change, negative = inhibition, hits mostly inhibitors; hit rate 0.093% among 390,000; also: potency is read from the fitted curve at half-maximal effect; % is scaled to controls: 0 for no effect and ±100 for the full control effect; nearly all actives have a fitted effect of over 65% in size
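IDH1-R132H (0.5 ug/mL dispensed) in pH 7.5 Tris buffer was preincubated 30 min with compound, then given a substrate mix of 0.016 mM NADPH and 2 mM alpha-KG for 80 min at room temperature; remaining NADPH was read by diaphorase/resazurin fluorescence.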
RGS4 inhibitor – blocks human RGS4-accelerated GTP hydrolysis | P49798 | Transcreener GDP fluorescence polarization, RGS4-accelerated GTP hydrolysis | Potency, µM (doses to about 114 µM), inactives show at the top dose activity change, negative = inhibition, actives largely listed as inhibitors | hit rate 0.039% among 390,000; also: potency is read from the fitted curve at half-maximal effect; % is scaled to controls: 0 for no effect and ±100 for the full control effect; nearly all actives have a fitted effect of over 75% in size
Target sequence (P49798 whole entry, looked up): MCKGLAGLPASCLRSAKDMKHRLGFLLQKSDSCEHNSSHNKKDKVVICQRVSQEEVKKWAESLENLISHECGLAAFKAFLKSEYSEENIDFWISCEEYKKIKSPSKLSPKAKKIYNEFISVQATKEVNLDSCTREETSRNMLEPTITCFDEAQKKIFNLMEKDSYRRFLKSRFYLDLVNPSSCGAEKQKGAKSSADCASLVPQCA
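MLSMR compounds (23 nl, pin-transferred) preincubated 10 min at room temperature with a 500nM (2x) first reagent, then RGS4 at 900nM (2x) plus Transcreener GDP mix added; fluorescence polarization (620/688 nm) read before and after 90 min at 30 °C.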
An asterisk follows results filed as active; i = inactive; ? = inconclusive; . = no result given; ! = not active in a repeat; [ ] = dose if it differs, or a comment. This excerpt belongs to a sample that is enriched for hits. Unless noted, calls follow the shape of the dose curve; as a rule, active = well fitted curve in the direction sought with a large enough effect; inconclusive = small, poorly fitted or top-dose-only effect, or another doubt; inactive = no such curve, though single readings can be large; an effect the other way counts as inactive or inconclusive.

SMILES	ClpP mod	LDHA block	S-ASM inh	Mito fusion act	IDH1 R132H inh	RGS4 inhibitor
O=C(Cn1nc(-c2ccc(Cl)cc2)ccc1=O)NCCCN1CCN(Cc2ccccc2)CC1	32µM*	-5	-2%	-4%	3%	1%
CC(=O)OC1C2CCC1C([N+]1(C)CCCCC1)CC2 (stereo not drawn)	.	-34*	4%	-7%	-6%	-29%
CCCN(Cc1ccccc1)C(=S)Nc1ccc(OC(F)F)cc1	10µM*	0	0%	5%	5%	-17%
COc1ccc(N2CCN(C(=O)CN3C(=O)NC(C)(c4ccc5ccccc5c4)C3=O)CC2)cc1 (stereo not drawn)	28µM*	1	-10%	1%	3%	3%
COc1c(C)oc2cc(O)ccc2c1=O	18µM*	-2	151%	6%	8%	-2%
CC(=O)Nc1cc2nn(-c3ccccc3)nc2cc1Cl	20µM*	0	-1%	5%	5%	-10%
Cc1ccc2c(COC(=O)c3cc(S(=O)(=O)N(C)C)ccc3N3CCCCC3)cc(=O)oc2c1	.	-3	.	.	.	.
CN1C(=O)C2(OCC(C)([N+](=O)[O-])CO2)c2ccccc21 (stereo not drawn)	.	-2	-3%	0%	-10%	21%
CN(C)CCCC1(O)c2ccccc2C=Cc2ccccc21	28µM*	-7	4%	-3%	3%	23%
CSc1ccccc1OCc1cc(C(=O)NC(C)c2cnn(C)c2)no1 (stereo not drawn)	28µM*	-7	7%	1%	8%	-50%
Cc1cnc(C(=O)OCc2ccc(-c3ccccc3)cc2)cn1	.	-23	.	.	.	.
Cn1c(=O)c(=O)n(C)c2cc(N3CCCC3)c(NC(=O)c3ccc(C(C)(C)C)cc3)cc21	35µM*	18	.	.	0%	9%
O=C(CCC(=O)N1CCN(C2CCCCC2)CC1)Nc1nnc(C(F)(F)F)s1	13µM*	-2	-2%	-1%	4%	16%
Cc1ccc(S(=O)(=O)c2c(N)n(NC(=O)c3ccco3)c3nc4ccccc4nc23)cc1	8.9µM*	4	2%	2%	-3%	-4%
CCOc1ccc(-n2nc(CO)c(C(=O)NCc3ccccn3)n2)cc1	11µM*	5	.	.	14%	-1%
CCN(CC)CCCNC(=O)Cn1c(-c2cccs2)cc2cc(Cl)ccc21	28µM*	1	.	.	11%	13%
CCN(CC)c1cc(C)c2cc(NC(=O)CNC(C)=O)ccc2n1	16µM*	8	i	1%	2%	4%
CCCCCCCC(=O)c1ccc(O)cc1	.	15	.	.	.	.
O=S(=O)(c1ccc2c(c1)C(=NO)c1cc(S(=O)(=O)N3CCCCC3)ccc1-2)N1CCCCC1	28µM*	-6	0%	2%	-3%	1%[11.4 µM]
CCOC(=O)c1cc(-c2ccc(OC)cc2)nc2c1c(C)nn2CCC#N	25µM*	0	i	12%	-1%	4%
COc1ccc(-c2c3c(=O)n(C)c(=O)n(C)c3cn2C2CCCCC2)cc1	16µM*	-10	?	23%	-18%	-13%
Cc1cc(-c2ccccc2)nc(N2CCN(c3ccccn3)CC2)n1	50%	-10	-1%	-1%	0%	-4%
COc1ccc2oc(C(=O)OCC(=O)NC(C)(C#N)C3CC3)c(C)c2c1 (stereo not drawn)	32µM*	-6	.	-5%	4%	-26%
Cc1ccc(-c2nc(C#N)c(NCc3cccc4c3OCO4)o2)cc1	32µM*	-13	-11%	17%	4%	13%
O=C(O)COc1ccccc1/C=C1\C(=O)Nc2ccc(Br)cc21	25µM*	-4	3%	-1%	3%	-30%
SMILES	ClpP mod	LDHA block	S-ASM inh	Mito fusion act	IDH1 R132H inh	RGS4 inhibitor
Nc1nc(CSc2nc3ccccc3s2)nc(Nc2ccccc2)n1	.	.	.	14%	.	.
COc1cc(/C=C2/SC(=S)N(Cc3ccccc3)C2=O)ccc1O	.	0	-5%	-27%	?	-16%
c1ccc(OCCn2c(-c3ccco3)nc3ccccc32)cc1	-29%	1	-2%	-6%	10%	?
O=c1c2ccc(F)cc2sn1-c1ccccc1	-2%	-13	.	.	-4%	.
Cc1nn(-c2ccccc2)c2c1C(c1ccccc1)C(C#N)=C(N)O2 (stereo not drawn)	-1%	0	0%	-11%	0%	-6%[11.4 µM]
Cc1ccc(-c2cn3c(n2)sc2cc(C(=O)N4CCCCC4)ccc23)cc1	25µM*	0	.	.	-8%	9%
CN(C)S(=O)(=O)c1ccc(N2CCOCC2)c(C(=O)N2CCc3ccccc32)c1	.	0	.	.	.	.
O=C(c1cc2ccccc2oc1=O)N(Cc1ccccc1Cl)C1CCS(=O)(=O)C1 (stereo not drawn)	.	-1	.	.	.	.
Cc1cc2nc(-c3cccnc3SCC(=O)NCc3ccco3)[nH]c2cc1C	16µM*	-1	191%	-12%	3%	-20%
COc1ccccc1NC(=O)c1sc2nc(-c3ccco3)ccc2c1N	3%	-5	73%	12%	2%	2%[11.4 µM]
CCN(Cc1ccccc1)C(=O)C1CCN(c2nc3ccccc3o2)CC1	.	6	.	.	.	.
CC(C)=CCNc1ncnc2c1c(C#N)cn2C1OC(CO)C(O)C1O (stereo not drawn)	1%	-52*	0%	.	2%	16%
Cc1ccc(CNc2nc(-c3ccco3)nn2C(=O)CC(C)C)cc1	.	3	.	.	.	.
CCc1nc(N)c(C#N)c(-c2ccco2)c1C	-13%	0	43%	15%	2%	-2%
CCCCc1c(C)nc2c(OC)cccc2c1SCCC(=O)O	32µM*	-7	9%	-2%	7%	-10%
CCOc1ccc(CCNC(=O)c2cnc3sc(N(CC)CC)nn3c2=O)cc1OCC	?	-5	.	.	3%	26%
CC(=O)Nc1ccc(NC(=O)C(C)OC(=O)c2cccc(S(=O)(=O)N3CCCCCC3)c2)cc1 (stereo not drawn)	1%	-3	-4%	-3%	-12%	?
COc1cc(NC(=O)COC(=O)c2ccccc2SCc2c(C)noc2C)cc(OC)c1	.	2	.	.	.	.
COc1ccc(OCC(=O)OCC(=O)NCc2ccco2)cc1	28µM*	-1	-2%	-3%	0%	-6%
CCn1c(CSc2nccn2C)nc2cc(C(=O)O)ccc21	-29%	7	17%	-3%	9%	?
O=c1[nH]c2cc3c(cc2cc1CN(Cc1ccc2c(c1)OCO2)Cc1nnnn1CC1CCCO1)OCO3 (stereo not drawn)	16µM*	14	78%	0%	4%	-30%
COC(CNc1nc2c(c(=O)n(C)c(=O)n2C)n1Cc1ccccc1Cl)OC	.	7	.	.	.	.
Oc1cc(O)cc(/C=C/c2ccc(O)c(O)c2)c1	5%	10	35%	?	-2%	21µM*!
COCCN(CCOC)Cc1cc(=O)oc2cc(C)c(O)cc12	.	-2	.	.	.	.
